Reference: article PMC4336329 (PLoS ONE, 2015)
In all, about 310,000 compounds went through this assay and about 14,000 (4.5%) showed an effect of 50% or more. Effects have a minus sign here. The sample as a whole holds a higher share of strong results than the screen did.

target: human ether-à-go-go-related gene (hERG) potassium channel (human, UniProt Q12809); assay: primary screen, population patch clamp on CHO cells stably expressing hERG; higher = less effect of the substance
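Also: peak tail current of the secondary pulse compared with the same well before compound.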

Sequence of human ether-à-go-go-related gene (hERG) potassium channel (Q12809 whole entry, looked up): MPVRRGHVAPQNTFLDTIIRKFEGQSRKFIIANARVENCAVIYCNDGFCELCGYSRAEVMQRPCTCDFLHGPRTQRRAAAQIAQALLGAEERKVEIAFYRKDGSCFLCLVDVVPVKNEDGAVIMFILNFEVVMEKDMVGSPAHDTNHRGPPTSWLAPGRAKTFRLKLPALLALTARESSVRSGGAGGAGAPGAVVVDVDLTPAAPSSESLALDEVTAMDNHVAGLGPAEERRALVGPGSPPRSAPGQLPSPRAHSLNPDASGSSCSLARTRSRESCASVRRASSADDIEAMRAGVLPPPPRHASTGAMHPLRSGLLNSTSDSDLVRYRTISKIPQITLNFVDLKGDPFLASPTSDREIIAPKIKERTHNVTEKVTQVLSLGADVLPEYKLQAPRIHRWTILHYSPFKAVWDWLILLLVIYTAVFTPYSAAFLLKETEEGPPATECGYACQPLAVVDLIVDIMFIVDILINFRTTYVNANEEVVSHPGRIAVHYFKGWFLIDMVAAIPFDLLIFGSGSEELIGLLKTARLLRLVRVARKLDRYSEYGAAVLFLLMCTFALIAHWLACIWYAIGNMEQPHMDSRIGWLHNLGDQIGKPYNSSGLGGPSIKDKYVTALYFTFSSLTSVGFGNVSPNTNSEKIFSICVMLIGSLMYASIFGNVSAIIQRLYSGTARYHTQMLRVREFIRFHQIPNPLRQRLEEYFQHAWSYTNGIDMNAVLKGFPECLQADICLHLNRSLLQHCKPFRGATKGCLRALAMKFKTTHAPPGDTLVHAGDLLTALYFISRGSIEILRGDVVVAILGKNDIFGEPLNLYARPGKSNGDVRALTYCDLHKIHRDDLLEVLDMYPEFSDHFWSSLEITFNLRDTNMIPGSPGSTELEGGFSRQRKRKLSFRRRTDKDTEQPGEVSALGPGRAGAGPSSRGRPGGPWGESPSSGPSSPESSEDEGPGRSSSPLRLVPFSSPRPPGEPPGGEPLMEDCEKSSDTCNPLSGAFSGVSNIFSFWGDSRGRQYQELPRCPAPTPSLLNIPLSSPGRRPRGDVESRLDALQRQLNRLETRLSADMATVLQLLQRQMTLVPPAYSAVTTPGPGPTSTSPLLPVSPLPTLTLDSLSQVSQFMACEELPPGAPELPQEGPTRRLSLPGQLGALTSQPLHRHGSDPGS

Row | SMILES | hERG current change (%, negative = inhibition) at 10uM [%]
1 | Cc1ccc(C(=O)N(C)CC(=O)Nc2cccc(C)c2C)o1 | 9.83
2 | O=C(NCCN1CCN(c2ccccc2)CC1)c1cccn2c(=O)c3ccccc3nc12 | -63
3 | COc1ccc(-c2[nH]ncc2CN2CCC(OCc3cccnc3)CC2)c(F)c1 | -37.1
4 | Cn1cnnc1SCC(=O)N1N=C2/C(=C/c3ccco3)CCCC2C1c1ccco1 (centres unmarked) | -25.6
5 | O=c1ccn(Cc2ccc(F)cc2)c2ccnc(C(F)(F)F)c12 | -25.9
6 | O=C(NCc1ccccc1)C1CCCN(S(=O)(=O)c2ccc(Br)cc2)C1 (centres unmarked) | 23.4
7 | CC(C)(C)OC(=O)NCCCC[C@H](NC(=O)c1nc[nH]c1C(=O)NC(c1ccccc1)c1ccccc1)C(=O)OC(C)(C)C | 8.48
8 | Cn1c(=O)oc2cc(S(=O)(=O)NCCC(=O)N3CCN(c4ccccc4F)CC3)ccc21 | -17
9 | O=C(NCCN1CCCC1)c1ccc(CS(=O)(=O)c2c(Cl)cccc2Cl)o1 | -45.5
10 | NC(=O)CSc1nnc(NC(=O)c2cccc(S(=O)(=O)N3CCCCC3)c2)s1 | 25.3
11 | COc1ccccc1NC(=O)CSc1nnc(CC(=O)Nc2ccccc2F)n1C | 11.4
12 | CCCCn1nnnc1NCc1cccnc1 | 8.93
13 | O=S(=O)(NC1CCCCC1N1CCN(c2ccc(F)cc2)CC1)c1ccccc1 (centres unmarked) | -7.05
14 | CCCNC(=O)C1CCN(c2nc(C)cc(C)n2)CC1 | 0.749
15 | COc1cccc(C(=O)NCCS(=O)(=O)NCc2ccc(Cl)cc2)c1 | -36.5
16 | CC(=O)Nc1ccc(NC(=O)CSc2nnc(-c3ccco3)o2)cc1 | 7.81
17 | Cc1cccc(NC(=O)CSCC(=O)N=c2sccn2C)c1 | -20.2
18 | CC(C)n1ncc2c(C(=O)N3CCN(c4ccccc4)CC3)cc(-c3ccccc3)nc21 | 17.2
19 | Brc1cccc(-c2nnc3n2CCC3)c1 | 2.98
20 | O=C(C1=C[C@@H](C2CC2)C[C@@H](OCCCCO)O1)N1CCN(Cc2ccccc2)CC1 | 0.7
21 | O=c1oc2ccccc2c(O)c1C=Nc1cccnc1 | 12.2
22 | O=C(CC1C(=O)NCCN1C(=S)Nc1ccccc1)Nc1ccc2c(c1)OCCO2 (centres unmarked) | -15.2
23 | O=C(Nc1cccc(Cl)c1)c1cnn2cccnc12 | 7.19
24 | CC(=O)NC12CC3CC(C1)CC(C(=O)Nc1nc4ccc(S(C)(=O)=O)cc4s1)(C3)C2 | -1.14

Row | SMILES | hERG current change (%, negative = inhibition) at 10uM [%]
25 | COc1ccccc1Nc1nc(N)nc(CSC(=S)N2CCCCC2)n1 | 0.598
26 | COc1ccc(S(=O)(=O)C(C#N)c2nc3ccccc3nc2N2CCC(C)CC2)cc1 (centres unmarked) | 18.6
27 | NC(N)=Nc1nc(-c2ccccc2)c2ccccc2n1 | -40.1
28 | O=C(/C=C/c1cccc([N+](=O)[O-])c1)c1ccc2c(c1)OCCO2 | 3.36
29 | CCc1ccccc1NC(=O)C1CCCN(c2ncnc3onc(-c4ccc(F)cc4)c23)C1 (centres unmarked) | 11.2
30 | Cc1ccccc1-n1c(Cn2c(=O)sc3ccccc32)nnc1SCC(=O)NCC1CCCO1 (centres unmarked) | -2.85
31 | COc1ccccc1C(=O)Oc1ccc(N2C(=O)CCC2=O)cc1 | -0.543
32 | CC1=C[C@H](C)[C@H](c2c(F)cccc2Cl)CC1=O | 6.22
33 | COCCCNC(=O)Cn1c(=O)n(Cc2ccccc2Cl)c(=O)c2cc(OC)c(OC)cc21 | 9.48
34 | COC(=O)c1cc2sc(Cl)cc2n1CC(=O)N1CCCc2ccccc21 | -1.75
35 | O=C(Nc1ccccc1Cl)N1CCN(c2ccc3nnc(-c4ccc(F)cc4)n3n2)CC1 | -42.1
36 | COc1ccc(-c2nc3ccccc3c(=O)n2CCCN2CCOCC2)cc1 | 6.17
37 | O=C(O)C(=O)O.c1ccc(CCN(Cc2ccccc2)C2CCN(C3CCCC3)CC2)cc1 | -77
38 | O=C(CSc1nc2c(oc3ccccc32)c(=O)n1CC1CCCO1)NCc1ccccc1 (centres unmarked) | -15.8
39 | Cc1nn(CC(=O)NCCCN2CCN(Cc3ccccc3)CC2)c(=O)c2cc(-c3ccccc3)nn12 | -70.1
40 | CCN1CCN(c2ccc(NC(=O)C(C)C)cc2Cl)CC1 | -20
41 | Cc1cc(N)n2nc(-c3ccc(C(C)(C)C)cc3)cc2n1 | 8.26
42 | COc1cccc(NC(=O)CCC(=O)Nc2ccc3nc(N4CCOCC4)cc(C)c3c2)c1 | 23.4
43 | CC(C)(C)C(=O)Cn1ncc(N2CCOCC2)c(Br)c1=O | -0.203
44 | CCOC(=O)c1sc2ncnc(NCC(c3cccs3)N(C)C)c2c1C (centres unmarked) | 5.57
45 | Cc1cccc(Nc2ncnc3nc[nH]c23)c1C | -12.5
46 | Cc1ccc(OCC(O)CN2CCN(Cc3ccc4c(c3)OCO4)CC2)cc1C.Cl (centres unmarked) | -61.1
47 | COc1ccc(NC(=O)/C(C#N)=C\c2cc(C)n(-c3ccc4c(c3)OCO4)c2C)cc1 | 3.77
48 | O=C(NCc1ccccn1)C1CCCN(S(=O)(=O)c2ccccc2)C1 (centres unmarked) | 10.9

Row | SMILES | hERG current change (%, negative = inhibition) at 10uM [%]
49 | CCCCN(Cc1ccccc1)C1CCN(Cc2ccccc2)CC1 | -53.5
50 | CC(CN1C(C)CCCC1C)OC(=O)c1ccccc1Cl (centres unmarked) | -26.8
51 | Cc1ccc(-c2cc(C(F)(F)F)n3ncc(C(=O)N4CCCCC4c4cccnc4)c3n2)cc1 (centres unmarked) | 4.63
52 | CCC1=NN2C(=N)/C(=C\c3cccn3-c3ccc(C)cc3C)C(=O)N=C2S1 | -5.33
53 | Cc1c(-c2cccc(Cl)c2)nc2ccccc2c1C(=O)NC1CC1 | -60.6
54 | Cc1c(C(=O)N(C)CCCCN2CCOCC2)oc2c(F)cccc12 | 4.14
55 | CCn1c(CSc2nncn2-c2ccc(OC)cc2)nc2cc(S(=O)(=O)N(C)C)ccc21 | -14.5
56 | COC(=O)c1ccc(CNC(=O)COC(=O)Cc2ccsc2)cc1 | -6.64
57 | CCn1cc(CNC(=O)c2cc(-c3cc(OC)ccc3OC)nc3ccccc23)c(C)n1 | -53.9
58 | O=C(Oc1ccc2ccc(=O)oc2c1)c1ccco1 | -73.1
59 | CCCc1cc(NCCCn2ccnc2)n2nc(C)c(-c3ccccc3)c2n1 | -74.9
60 | COC(=O)c1cc(NC(=O)c2cccnc2)ccc1N1CCOCC1 | 13.9
61 | Cc1c(CCOC(=O)CC23CC4CC(CC(C)(C4)C2)C3)sc[n+]1Cc1ccc([N+](=O)[O-])cc1.[Br-] | -87.8
62 | O=C(NCCCN1CCCC1=O)c1ccc(Cl)c(S(=O)(=O)N2CCCCC2)c1 | -24.1
63 | CCN(CC)CCC(c1ccc(N(C)C)cc1)c1c(OC)cc(OC)c2c(-c3ccccc3)cc(=O)oc12 (centres unmarked) | -24.5
64 | COc1ccc(C(=O)c2coc3ccc(O)c(CN4CCCCC4)c23)cc1 | -76.9
65 | CC(=O)Nc1nc(CC(C)C)cc(-c2ccccc2)c1C#N | 4.98
66 | COc1ccc(C(=O)Nn2c(CC(C)C)nc3cc(Cl)ccc3c2=O)c(OC)c1 | 13.4
67 | O=C(Nc1ccc(C(=O)O)cc1)/C(=C/c1ccc2c(c1)OCO2)NC(=O)c1cccc(Br)c1 | 7.25
68 | COc1cc2c(cc1OC)C(C)N(C(=O)Nc1cc(C)cc(C)c1)CC2 (centres unmarked) | 4.95
69 | C/C=C/c1ccc(OCCCNC2CCCC2)c(OC)c1.O=C(O)C(=O)O | -57.6
70 | C=CCC1(N(C(C)=O)c2ccccc2)CCCCC1 | 5.28
71 | COc1ccc(Cn2c(SC)nc3ccccc32)cc1[N+](=O)[O-] | 13.9
72 | Cc1oc2c(C)c3oc(=O)c(CCC(=O)N4C[C@H]5C[C@@H](C4)c4cccc(=O)n4C5)c(C)c3cc2c1C | -51.7

Row | SMILES | hERG current change (%, negative = inhibition) at 10uM [%]
73 | O=C(NCCCCc1ccccc1)C12CN(Cc3ccccc3)CC1C(c1cccc([N+](=O)[O-])c1)=NO2 (centres unmarked) | -6.27
74 | CCOc1ccc(NC(=S)N(CCOC)C2CCN(C(C)C)CC2)cc1 | -29
75 | CC(C)(C)n1nnnc1C(c1ccc(F)cc1)N(Cc1ccc(F)cc1)Cc1ccco1 (centres unmarked) | 1.97
76 | CCn1c(SCC(=O)NC2CC2)nnc1-c1cccc(OC)c1 | -66.6
77 | CC1CCC(CN2C(Nc3ccccc3)=NC[C@@H]2C)CC1 (some centres unmarked) | -9.6
78 | O=C(Nc1nnc(CSCc2ccccc2F)s1)c1cccc([N+](=O)[O-])c1 | -0.45
79 | COc1cc(C(=O)OC(C)CN2CCCC2)cc(OC)c1OC.Cl (centres unmarked) | -12.2
80 | O=C(CN1C(=O)NC2(CCCCCC2)C1=O)Nc1ccc2c(c1)CCC2 | -5.72
81 | COc1ccc(OC)c(N(CC(=O)NCCSCc2ccco2)S(=O)(=O)c2ccc(OC)c(OC)c2)c1 | -22.6
82 | CCCCn1c(NC(=O)c2ccco2)c(C(=O)OCC)c2nc3ccccc3nc21 | -42.1
83 | O=C(c1ccc(Cl)c(S(=O)(=O)N2CCCC2)c1)N1CCN(c2ccccc2F)CC1 | -20.6
84 | O=C(CCC(=O)N1CCOc2ccc(Cl)cc21)NCCN1CCOCC1 | 3.97
85 | CCOC(=O)c1nc2cc3n(c(C)c-2c1C)C(C)C(C)=C3C.Cl (centres unmarked) | -42.8
86 | S=C(Nc1ccccc1Cl)N(CCCN1CCOCC1)Cc1ccco1 | 0.554
87 | CCC(C)(C)C1CCc2c(sc(NC(=O)c3ccccc3C(=O)O)c2C#N)C1 (centres unmarked) | 10.3
88 | Cc1ccc(NC(=O)C(C)OC(=O)Cn2cnc3ccccc3c2=O)cc1 (centres unmarked) | -12.4
89 | Cl.O=C1CSC(c2ccccc2F)N1CCN1CCCCC1 (centres unmarked) | -10.6
90 | Cc1sc2nc3c4ccccc4c(NCc4ccco4)nn3c(=O)c2c1C | -56.6
91 | NC(N)=Nc1nc(-c2ccccc2)c2cc(F)ccc2n1 | -66.2
92 | COCC(C)NC(=O)CCc1nnc(C2(c3ccc(Cl)cc3)CCC2)o1 (centres unmarked) | 5.14
93 | CCCCN(CC)CCCNC(=O)c1cn(C)c2ccc(S(=O)(=O)N(C)C3CCCCC3)cc2c1=O | -73.2
94 | N#CC(Sc1ccccn1)c1ccc(Cl)cc1 (centres unmarked) | -18.2
95 | Cc1ccc(Nc2nnc(SCn3nnc4ccccc4c3=O)s2)cc1 | 2.83
